Reference: PubChem BioAssay AID624330 (Southern Research Specialized Biocontainment Screening …, 2012)
The campaign covered roughly 340,000 compounds. About 2,100 (0.62%) were called active.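 Rule for the calls: active = first-screen hits whose inhibition reached a set limit at any dose in the follow-up dose series; inconclusive = inhibition above the set first-screen limit but never retested; inactive = the rest.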 Only a sample is shown. Potency and affinity values are given separately.

biological target: Rac GTPase-activating protein 1 (Homo sapiens) (UniProt Q9H0H5); assay: MgcRacGAP GTPase-activating activity inhibitors, confirmation, biochemical, ADP Hunter fluorescence, primary and confirmatory (AID 624330); settings: MgcRacGAP-stimulated Rac1 GTP hydrolysis, at 30 µM, stronger effect = higher value, GST-tagged Rac1 F28L mutant substrate;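 note: fluorescence reports GDP produced by GAP-driven GTP hydrolysis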
Sequence (Q9H0H5 whole entry, looked up): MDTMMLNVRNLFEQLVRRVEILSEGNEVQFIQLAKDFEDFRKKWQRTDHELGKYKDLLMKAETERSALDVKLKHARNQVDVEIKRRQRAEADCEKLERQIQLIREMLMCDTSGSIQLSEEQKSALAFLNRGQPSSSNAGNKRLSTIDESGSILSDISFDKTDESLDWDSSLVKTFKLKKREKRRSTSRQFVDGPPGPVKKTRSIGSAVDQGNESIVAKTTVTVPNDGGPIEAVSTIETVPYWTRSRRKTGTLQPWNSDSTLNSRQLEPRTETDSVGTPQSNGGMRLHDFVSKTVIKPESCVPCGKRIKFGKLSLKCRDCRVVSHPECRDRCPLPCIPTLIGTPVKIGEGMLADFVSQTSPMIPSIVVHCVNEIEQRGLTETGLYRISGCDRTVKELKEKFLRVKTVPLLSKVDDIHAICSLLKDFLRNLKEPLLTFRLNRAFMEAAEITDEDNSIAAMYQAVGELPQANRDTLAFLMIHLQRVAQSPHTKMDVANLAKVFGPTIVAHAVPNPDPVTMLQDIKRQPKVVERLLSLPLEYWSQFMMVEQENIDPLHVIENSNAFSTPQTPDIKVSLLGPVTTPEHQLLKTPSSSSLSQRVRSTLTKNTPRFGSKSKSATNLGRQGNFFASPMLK

inhibition, inactive:
Cc1noc(C)c1COC(=O)c1ccccc1Sc1ccccc1C#N 3.85%
CCOc1ccc(CCN2C(=S)N([C@@H](CC(C)C)CN3CCCC3CN3C(=S)NC[C@@H]3Cc3ccc(O)cc3)C[C@@H]2Cc2ccc(O)cc2)cc1 (stereo not given in full) 10.2%
O=C(OC(C(=O)NCc1ccccc1)c1ccccc1)c1ccco1 (stereo not given) 5.58%
Cc1cccn2cc(CNS(=O)(=O)c3cccc(F)c3)nc12 7.85%
O=C(CCc1nc2ccccc2[nH]1)N1CCN(C(=O)c2ccco2)CC1 -2.14%
CCC(C)[C@H](NC(=O)NCc1ccc(OC)c(OC)c1)C(=O)O (stereo not given in full) 11.4%
Cc1ccc2nc(SCc3nnc(-c4ccccc4)o3)[nH]c2c1 12.2%
CCOC(=O)C1(Cc2ccccc2C)CCCN(C(=O)c2ccc3nccnc3c2)C1 (stereo not given) 7.5%
CCN(c1ccccc1)S(=O)(=O)c1ccc(C(=O)NCCCN2CCOCC2)cc1 8.29%
O=C(NNC(=O)c1ccccc1[N+](=O)[O-])c1ccc(NC(=O)c2ccccc2)cc1 12.4%
O=C(N/C=C\n1cnc2cc(C(F)(F)F)ccc21)c1ccc([N+](=O)[O-])cc1 6.01%
CS(=O)(=O)c1ccc(Cl)c(NC(=O)CN2CCN(C(=O)c3cccs3)CC2)c1 3.52%
c1ccc(N2CCN(c3nc4ccccc4n4nnnc34)CC2)cc1 2.04%
O=C(NCc1cccc(F)c1)C1CCC(=O)N(CCc2cccc(F)c2)C1 (stereo not given) 0.03%
COc1cccc(C(CC(=O)NCc2ccco2)NS(=O)(=O)c2ccc(C)cc2)c1OC (stereo not given) 2.02%
O=C(COC(=O)c1ccccc1C(=O)c1ccc(Cl)cc1)NCC1CCCO1 (stereo not given) 3.71%
COc1ccccc1CN1CCSCC1 23.4%
COc1ccc(S(=O)(=O)N2CCN(Cc3ccccc3OC)CC2)cc1 11.4%
O=C(Nc1ccccc1)Nc1nncs1 9.87%
O=c1[nH]n(-c2ccc(F)cc2)c2ncccc12 15.2%
O=c1[nH]n(-c2ccc(Cl)cc2)c2ncccc12 31.6%
CC(C)=N/N=c1\scc(C)n1Cc1ccco1 6.39%
Cc1cs/c(=N\N=C\c2ccccc2)n1Cc1ccco1 7.87%
C[C@H](CO)N1C[C@H](C)[C@@H](CN(C)C(=O)Nc2ccc(C(F)(F)F)cc2)Oc2c(NC(=O)CCC(F)(F)F)cccc2C1=O 3.3%
Cc1cccc(C(=O)c2cn[nH]c2-c2ccc(C)cc2O)c1 4.53%
Cc1ccc(CNC(=O)C(=O)NCCC2CCCCN2S(=O)(=O)c2ccccc2)cc1 (stereo not given) 9.49%
Cc1ccccc1CNC(=O)CCn1nc(C)c2c(C)n(-c3ccccc3)nc2c1=O 13.3%
CCCC(=O)NC(=S)Nc1ccccc1F 5.15%
O=C(NC(=S)Nc1cccc2cc(O)ccc12)c1ccco1 23.9%
O=C(NC(=S)Nc1cccc2ncccc12)c1ccco1 -0.13%
O=C(COc1ccccc1)NC(=S)Nc1cccc2c(O)cccc12 17.9%
CCc1noc(C)c1C(=O)Nc1cccc2ncccc12 3.52%
O=C(COC(=O)Cc1ccc(Cl)cc1)NCc1cccs1 6.22%
COC(=O)c1ccccc1COn1c(=O)c(C)[n+]([O-])c2ccccc21 6.87%
CSc1nc(C)c2c(n1)N(c1ccc(F)cc1)CC2 11.7%
COc1ccc(N2CCc3c(C)nc(SC)nc32)cc1 2.67%
Cc1ccc(Cl)cc1N1CCN(S(=O)(=O)N2CCCCC2)CC1 8.42%
CN(C)S(=O)(=O)c1cccc(C(=O)NCCc2ccccc2)c1 10.5%
CN(c1ccccc1)S(=O)(=O)c1cccc(C(=O)NCc2ccccc2)c1 5.13%
CC(C)(C)NC(=O)C(c1ccccn1)N(C(=O)c1csnn1)C1CCCCC1 (stereo not given) 2.75%
CCOC(=O)C1(Cc2ccccc2)CCN(Cc2csc(C(C)=O)c2)CC1 3.47%
CC(=O)Nc1ccc(NC(=O)CC(c2ccccc2)c2ccccc2)cc1 11.3%
O=C(CCCC(=O)c1ccccc1)Nc1ccc(F)cc1 4.81%
CC(=O)c1ccc(NC(=O)CCCC(=O)c2ccccc2)cc1 8.95%
O=C(CC(c1ccccc1)c1ccccc1)Nc1ccc(C(=O)O)cc1 13.2%
Cc1c(OCC(=O)N[C@@H](CSCc2ccccc2)C(=O)O)ccc2c3c(c(=O)oc12)CCC3 4.52%
CC(=O)c1cccc(-c2ccc3c(=O)[nH]c(Nc4ccccc4)cc3c2)c1 0.61%
COc1cc(-c2cc(-c3ccccc3)nc(SCC(=O)Nc3nccs3)c2C#N)cc(OC)c1OC -0.01%
CCS(=O)(=O)Nc1cccc(C2=NN(S(=O)(=O)c3ccc(C)cc3)C(c3cccs3)C2)c1 (stereo not given) -1.77%
CN1OC[C@@H]2CN(C(=O)CCc3ccccc3)[C@H](c3cccc(-c4ccc(C#N)cc4)c3)C[C@@H]21 4.81%
O=C(N1CCOCC1)N1CCN(C(c2ccccc2)c2ccccc2)CC1 5.11%
CC(C)Cc1nc(SCC(=O)NCC2CCCO2)c2c(=O)n(C)c(=O)n(C)c2n1 (stereo not given) 5.52%
Cc1ccc(S(=O)(=O)N2CCN(CC(=O)N3CCOCC3)CC2)cc1 6.79%
Cc1ccc(N2CCN(S(=O)(=O)c3ccc(C)cc3)CC2)cc1 8.85%
Cc1cc(C)c(C)c(S(=O)(=O)N2CCN(c3ccccn3)CC2)c1C 6.39%
CC(=O)c1ccc(N2CCN(S(=O)(=O)c3ccc4ccccc4c3)CC2)cc1 1.69%
Cc1cc(C)c(C)c(S(=O)(=O)N2CCC(C(=O)N3CCN(c4ccc(F)cc4)CC3)CC2)c1C 3.44%
Cc1ccc(C(=O)O)cc1S(=O)(=O)N1CCC(C(=O)O)CC1 3.35%
COc1cccc(N2CCN(S(=O)(=O)c3ccc4ccccc4c3)CC2)c1 -3.05%
Cc1cc(C)c(C)c(S(=O)(=O)N2CCN(C)CC2)c1C 9.5%
